The campaign covered roughly 16,000 compounds. About 5,100 (32%) were called active. Roughly 25% stayed inconclusive and do not appear here. Some of the results follow. Values without a mark were called inactive. The call rests on the fitted dose curve; in most records, active means well fitted curve in the direction sought with a large enough effect; inconclusive means small, poorly fitted or top-dose-only effect, or effect the other way; inactive means no such curve, though single readings can be large or run the other way.
Target: Cytochrome P450 3A4 (Homo sapiens) (UniProt P08684)
Sequence (P08684 whole entry, looked up): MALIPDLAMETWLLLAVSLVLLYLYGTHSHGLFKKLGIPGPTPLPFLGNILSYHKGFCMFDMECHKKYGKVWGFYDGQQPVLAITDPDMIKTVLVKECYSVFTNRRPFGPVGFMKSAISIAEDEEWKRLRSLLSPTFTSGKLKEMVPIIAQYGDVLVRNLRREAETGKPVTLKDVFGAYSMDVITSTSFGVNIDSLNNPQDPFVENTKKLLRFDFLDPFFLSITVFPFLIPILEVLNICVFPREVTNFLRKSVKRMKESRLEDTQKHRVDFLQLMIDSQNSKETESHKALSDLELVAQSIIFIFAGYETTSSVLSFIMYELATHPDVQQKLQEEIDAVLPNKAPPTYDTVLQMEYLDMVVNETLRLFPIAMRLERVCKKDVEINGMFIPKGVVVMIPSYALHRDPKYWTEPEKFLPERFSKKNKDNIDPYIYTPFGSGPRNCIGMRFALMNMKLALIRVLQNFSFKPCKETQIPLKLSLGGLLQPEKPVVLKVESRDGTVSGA
Assay: Cytochrome panel assay with activity outcomes
Details: recombinant CYP, pro-luciferin dealkylation, luminescence, p450-cyp3a4; series mostly up to 57.1 µM
On the % scale 0 is the no-effect control and ±100 the full control effect.

Structure (SMILES) | AC50 | activity, negative = inhibition
CCN=C=NCCCN(C)C | – | 0.783% [at 11.4 µM]
Cc1ncc([N+](=O)[O-])n1CCN=[N+]=[N-] | – | -15.3% [at 11.4 µM]
O=[N+]([O-])c1cc(O)c(O)c([N+](=O)[O-])c1 | – | inactive
CCC(COC(=O)NC)NC(=O)Oc1ccccc1 (configuration not stated) | – | inactive
CN1C(=O)C(C2c3ccccc3C(=O)N2Cc2ccc([N+](=O)[O-])cc2)C(=O)N(C)C1=O (configuration not stated) | – | -20.1% [at 11.4 µM]
COc1ccc(C(=O)NC2CC3CCCC(C2)N3CC(C)C)cc1OC (configuration not stated) | – | inactive
C=C(C)[C@H]1CC[C@]2(C(=O)O)CC[C@]3(C)[C@@H](CC[C@H]4[C@@]5(C)CC[C@@H](O)C(C)(C)[C@@H]5CC[C@@]43C)[C@H]12 | – | -20.4% [at 25.6 µM]
Cc1ccc(OP(=O)(Oc2ccc(C)cc2)N2C=Cc3ccccc3[C@H]2C#N)cc1 | 2.51 µM (active) | –
CN(C)[C@@H]1C(=O)C(C(N)=O)=C(O)[C@]2(O)C(=O)C3=C(O)c4c(O)cccc4[C@@](C)(O)[C@H]3[C@H](O)[C@@H]12 | – | inactive
CC(C)NP(=O)(NC(C)C)OP(=O)(NC(C)C)NC(C)C | – | inactive
COc1ccc(CNC(=O)/C=C\c2ccc3[nH]cc(CCN(C)C)c3c2)cc1 | 15.8 µM (active) | –
CC(C)COC(=O)OCN1C(=O)CN(CCN2CC(=O)N(COC(=O)OCC(C)C)C(=O)C2)CC1=O | 25.1 µM (active) | –
O=C(O)Cc1cccnc1C(=O)O | – | inactive
COc1ccc2[nH]cc(CCN(C)C)c2c1 | – | inactive
CN1CCN(C(=O)O[C@@H]2c3nccnc3C(=O)N2c2ccc(Cl)cn2)CC1 | – | inactive
C[C@]12CC[C@H](O)C[C@@H]1CC[C@H]1[C@H]2CC[C@]2(C)C(=O)CC[C@@H]12 | – | inactive
C/C=C1\C[C@H](C)[C@@](O)(CO)C(=O)OCC2=CCN3CC[C@@H](OC1=O)[C@@H]23 | – | inactive
O=C(Oc1ccccc1)N1CCC2(CCCN(C(c3ccccc3)c3ccccc3)C2)CC1 | – | inactive
NCC[C@H](O)C(=O)N[C@H]1C[C@@H](N)[C@@H](O[C@H]2O[C@@H](CN)[C@@H](O)[C@@H](O)[C@@H]2N)[C@@H](O[C@H]2O[C@@H](CO)[C@@H](O)[C@@H]2O)[C@@H]1O | – | inactive
O=C(O)c1ccccc1Nc1cccc(C(F)(F)F)c1 | – | inactive
CC[N+](CC)(CCNC(=O)C(=O)NCC[N+](CC)(CC)Cc1ccccc1Cl)Cc1ccccc1Cl | – | inactive
C=CCN1C[C@H](C)N([C@H](c2ccc(C(=O)N(CC)CC)cc2)c2cccc(O)c2)C[C@H]1C | 12.6 µM (active) | –

— PubChem BioAssay AID1851 (National Center for Advancing Translational Sciences (NCATS), 2009)
